# Values joined by “and” are separate entries in the source; they are usually repeats but may differ in a detail not shown here. Equal entries are not always repeated. For part of these data: Potency and affinity values are given separately. Active and inactive are the calls of the source. Unless noted, how the calls were made is not given here.
# Legend:
# [1] = growth inhibition of BT084 medulloblastoma cells, cell-based, ICGC_MB145, cisplatin and BGB IC40 combos (AID 1671461); settings: drug combinations, single agent, at 5 µM, stronger effect = higher value;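 further: cells exposed to drugs for 96 hours; 0% = vehicle DMSO and 100% = high DMSO full killing control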
# [2] = growth inhibition of RCMB18 medulloblastoma cells, cell-based, cisplatin and BGB IC40 combos (AID 1671462; in the data active means inhibition above about 80%;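 further: cells exposed to compound for four days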); settings: stronger effect = higher value
# [3] = growth inhibition of CRL1545 osteosarcoma cells, cell-based, cisplatin and BGB IC20 combos (AID 1671464; in the data active means inhibition above about 80%;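 further: cells exposed to compound for 96 hours before readout; 0% = vehicle DMSO and 100% = high DMSO killing control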); settings: stronger effect = higher value
# [4] = test system: Hepatitis C virus NS3 helicase; experiment: HCV NS3 helicase inhibitors, primary screen, biochemical, fluorescence polarization, NIH Clinical Collection (AID 743270); settings: NS3 helicase binding to Cy5-dT15 DNA, stronger effect = higher value, concentration not given here
# [5] = biological target: Single-stranded DNA-binding protein (Escherichia coli (strain K12)) (UniProt P0AGE0); experiment: E. coli SSB displacement from DNA, counter-screen for HCV NS3 helicase inhibitor project, biochemical, fluorescence polarization, NIH Clinical Collection (AID 743271; in the data active means inhibition above about 28%); settings: stronger effect = higher value, concentration not given here
# [6] = fluorescence interference in NS3h assay format, artefact control for HCV NS3 helicase inhibitor project, biochemical, NIH Clinical Collection (AID 743272); settings: fluorescence interference counterscreen, stronger effect = lower value;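 further: HCV NS3 helicase with a Cy5 labelled single stranded DNA probe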
# [7] = modulation of C. elegans fzo-1 (AID 1259413);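 further: fzo-1 mutant C. elegans worms in liquid wells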; settings: C. elegans fzo-1 modulator screen, mean read-out; stronger effect = higher value
# [8] = polyglutamine-triggered caspase-3 activation inhibitors, cell-based (AID 1583); settings: polyglutamine-induced caspase-3 activation, cell assay; stronger effect = higher value;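 tested at 10 µM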
# [9] = suppressors of polyQ aggregation in yeast, 75Q-TubU reporter (AID 1593); settings: Yeast 75Q polyglutamine aggregation reporter
# [10] = rescue of polyQ-huntingtin neuronal dysfunction in worms, whole organism, C. elegans mechanosensory neurons, N-terminal huntingtin (AID 1599); settings: touch response, stronger effect = higher value
# [11] = inhibitors of mitochondrial cytochrome c release, biochemical, purified mitochondria (AID 1603); settings: stronger effect = lower value;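 further: mouse liver mitochondria challenged with calcium chloride; signal normalized to the plate average as 100%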
# [12] = inhibitors of polyQ protein aggregation (AID 1604); settings: polyglutamine-induced protein aggregation inhibition assay; stronger effect = higher value; tested at 2.5 µM
# [13] = enhancers of glutamate uptake in motor neurons, MN-1 cell line (AID 1612); settings: MN-1 motor neuron cells, stronger effect = higher value;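 further: tested at 1 µM final; 0% = mean of DMSO vehicle wells on each plate; positive means more glutamate uptake than control and negative means less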
# [14] = suppressors of polyglutamine aggregation in yeast, 75Q-TubH (AID 1616); settings: S. cerevisiae 75Q-TubH polyglutamine aggregation suppression; stronger effect = higher value
# [15] = circadian clock period modulators, cell-based, LOPAC library, luminescence reporter (AID 2774); settings: circadian reporter cells, at 7 µM, actives lie on both sides;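 further: values are relative to mean of DMSO wells on each plate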
# [16] = test system: Hepatitis C virus NS3 helicase; experiment: HCV NS3 helicase inhibitors, primary screen, biochemical, fluorescence polarization, LOPAC1280 library (AID 687035; in the data active means inhibition above about 37%); settings: Purified HCV NS3 helicase, Cy5-dT15 ssDNA binding fluorescence polarization; stronger effect = higher value; concentration not given here
# [17] = Cy5 fluorescence quenching or enhancement artefacts, artefact control for HCV NS3 helicase inhibitor project, biochemical, LOPAC1280 (AID 687037); settings: Cy5-DNA-NS3h complex fluorescence interference counterscreen
# [18] = phospholipid biosynthesis inhibitors in animal cells, primary screen, cell-based, LOPAC library, screen 4 (AID 1347384); settings: phospholipid biosynthesis inhibition screen, at 10 µM
compound,measurement,setting,value
CCCC(CCC)C(=O)O,inhibition,[1],-18.9% and -8.84%
same,inhibition,[2]; at 0.5 µM,-2.59% (inactive) and -3.82% (inactive)
same,inhibition,"[2]; cisplatin combo, at 5 µM",-12% and -15.7%
same,inhibition,"[2]; measured here: BGB IC40 combination, at 0.05 µM",-2.36% and -1.73%
same,inhibition,"[2]; measured here: combination with cisplatin, at 0.5 µM",10.5% and -4.92%
same,inhibition,"[2]; single agent, at 5 µM",-25.2% and -0.151%
same,inhibition,[3]; at 0.5 µM,-19.7% (inactive) and -18.9% (inactive)
same,inhibition,"[3]; measured here: with BGB IC20 combination, at 0.5 µM",-18.4% and -23.1%
same,inhibition,"[3]; measured here: with cisplatin IC20 combination, at 0.5 µM",-23.1% and -18.8%
same,inhibition,"[3]; single agent, at 0.05 µM",-52.6% and 9%
same,inhibition,"[3]; single agent, at 5 µM",8.56% and -31.8%
NC(=O)c1cccnc1,inhibition,[4],0.66% (inactive)
same,inhibition,[5],-1.97% (inactive)
same,fluorescence ratio,[6],1.01 (inactive)
same,mean signal,[7],256 (inactive)
CC(C(=O)O)c1cccc(C(=O)c2ccccc2)c1 (stereo not drawn),inhibition,[8],-50.9%
same,score,[9],1.03
same,rescue above control,[10],17.1
same,cytochrome c release ratio,[11],1.12
same,inhibition of aggregation,[12],74.7%
same,glutamate uptake change,[13],-7.92%
same,aggregation suppression score,[14],0.564
same,period change,[15],-0.125 h (inactive)
same,inhibition,[16],-5% (inactive)
same,fluorescence ratio (interference),[17],1 (inactive)
same,inhibition,[4],-1.36% (inactive)
same,inhibition,[5],1.05% (inactive)
same,fluorescence ratio,[6],0.96 (inactive)
same,mean signal,[7],232 (inactive)
same,outcome,[18],inactive
CN1CCN(C2=Nc3cc(Cl)ccc3Nc3ccccc32)CC1,inhibition,[8],-23.8%
same,score,[9],1.19
same,cytochrome c release ratio,[11],1.52
same,inhibition of aggregation,[12],65.4%
same,glutamate uptake change,[13],-8.51%
same,aggregation suppression score,[14],1.14
same,period change,[15],0.13 h (inactive)
same,inhibition,[16],-3% (inactive)
same,fluorescence ratio (interference),[17],1 (inactive)
same,inhibition,[4],-2.27% (inactive)
same,inhibition,[5],-3.53% (inactive)
same,fluorescence ratio,[6],1.01 (inactive)
same,mean signal,[7],262 (inactive)
same,outcome,[18],inactive
O=C(O)CCc1nc(-c2ccccc2)c(-c2ccccc2)o1,period change,[15],0.145 h (inactive)
same,inhibition,[16],-4% (inactive)
same,fluorescence ratio (interference),[17],1 (inactive)
same,inhibition,[4],1.19% (inactive)
same,inhibition,[5],2.21% (inactive)
same,fluorescence ratio,[6],0.94 (inactive)
same,mean signal,[7],247 (inactive)
same,outcome,[18],inactive
CN1C(=O)CC[C@H]1c1cccnc1,inhibition,[8],25.7%
same,score,[9],1.01
same,rescue above control,[10],-5.98
same,cytochrome c release ratio,[11],0.78
same,inhibition of aggregation,[12],72.2%
same,glutamate uptake change,[13],11.3%
same,aggregation suppression score,[14],1.36
same,period change,[15],0.1 h (inactive)
same,inhibition,[16],-2% (inactive)
same,fluorescence ratio (interference),[17],1 (inactive)
same,inhibition,[4],5.15% (inactive)
same,inhibition,[5],6.83% (inactive)
same,fluorescence ratio,[6],0.91 (inactive)
same,mean signal,[7],242 (inactive)
same,outcome,[18],inactive
Cc1cc(NS(=O)(=O)c2ccc(N)cc2)no1,inhibition,[8],23.4%
same,score,[9],1.35
same,rescue above control,[10],-4.83
same,cytochrome c release ratio,[11],0.69
same,inhibition of aggregation,[12],58.6%
same,glutamate uptake change,[13],12.1%
same,aggregation suppression score,[14],1.36
same,inhibition,[4],0.45% (inactive)
same,inhibition,[5],-0.48% (inactive)
same,fluorescence ratio,[6],1 (inactive)
same,mean signal,[7],252 (inactive)
COc1cc(Cc2cnc(N)nc2N)cc(OC)c1OC,inhibition,[8],-19.7%
same,score,[9],1.11
same,rescue above control,[10],11.6
same,cytochrome c release ratio,[11],0.82
same,inhibition of aggregation,[12],83.3%
same,glutamate uptake change,[13],-5.77%
same,aggregation suppression score,[14],1.24
same,period change,[15],0.055 h (inactive)
same,inhibition,[16],1% (inactive)
same,fluorescence ratio (interference),[17],1 (inactive)
same,inhibition,[4],-3.18% (inactive)
same,inhibition,[5],0.29% (inactive)
same,fluorescence ratio,[6],0.95 (inactive)
same,mean signal,[7],243 (inactive)
same,outcome,[18],inactive
N=c1nc(N2CCCCC2)cc(N)n1O,inhibition,[8],20.6%
same,score,[9],1.58
same,rescue above control,[10],3.83
same,cytochrome c release ratio,[11],1.17
same,inhibition of aggregation,[12],22.5%
same,glutamate uptake change,[13],7.03%
same,aggregation suppression score,[14],1.83
same,period change,[15],-0.045 h (inactive)
same,inhibition,[16],-4% (inactive)
same,fluorescence ratio (interference),[17],1 (inactive)
same,inhibition,[4],-9.55% (inactive)
same,inhibition,[5],-5.05% (inactive)
same,fluorescence ratio,[6],1.03 (inactive)
same,mean signal,[7],252 (inactive)
same,outcome,[18],inactive

# — PubChem BioAssay
